Results as given in PubChem BioAssay AID743366 (National Center for Advancing Translational Sciences (NCATS), 2014).

Experiment: qHTS profiling of inhibitors of Plasmodium falciparum (HB3) proliferation (acoustic dispense)
Settings: P. falciparum HB3 in erythrocytes, SYBR Green, 72 h; at 49.8 µM (top of the series) unless noted

Structure (SMILES) | activity (normalised, proliferation)
Cc1[nH]c2ccccc2c1CCNCc1ccc(C=CC(=O)NO)cc1 | -2.24%
COc1ncnc(NS(=O)(=O)c2ccc(N)cc2)c1OC | 102%
CCCCCCOC(=O)C1(O)CC2OC1(C)n1c3ccccc3c3c4c(c5c6ccccc6n2c5c31)C(=O)NC4 (stereo unspecified) | 100% [at 1.88 µM]
C[C@H]1Cc2c([nH]c3cc(Cl)c(F)cc23)[C@@]2(N1)C(=O)Nc1ccc(Cl)cc12 | -0.548%
Cc1cn[nH]c1 | 39.3%
CCN(CC)CCNC(=O)c1c(C)[nH]c(C=C2C(=O)Nc3ccc(F)cc32)c1C | 0.208% [at 100 µM]
CC1(C)N=C(N)N=C(N)N1c1ccc(Cl)cc1 | -0.199%
COc1ccc(-c2cc3c(C)nc(N)nc3n(C3CCC(OCCO)CC3)c2=O)cn1 (stereo unspecified) | -1.37%
O=C(Nc1ccc([N+](=O)[O-])cc1Cl)c1cc(Cl)ccc1O | 99.3%
CO[C@H]1C=CO[C@@]2(C)Oc3c(C)c(O)c4c(O)c(c(C=NN5CCN(C)CC5)c(O)c4c3C2=O)NC(=O)C(C)=CC=C[C@H](C)[C@H](O)[C@@H](C)[C@@H](O)[C@@H](C)[C@H](OC(C)=O)[C@H]1C | -0.914% [at 16.5 µM]
COc1cc(NCc2ccc3nc(N)nc(N)c3c2C)cc(OC)c1OC | -2.34%
CC(=O)Nc1nc(C)c(-c2ccc(Cl)c(S(=O)(=O)NCCO)c2)s1 | -1.46%
CS(=O)(=O)CCNCc1ccc(-c2ccc3ncnc(Nc4ccc(OCc5cccc(F)c5)c(Cl)c4)c3c2)o1 | 7.39%
O=C1NC(=O)C(=Cc2ccc3nccc(-c4ccncc4)c3c2)S1 | 0.554%
c1cncc(CN2CCC(n3ncc4c(N5CCOCC5)nc(-c5ccc6[nH]ccc6c5)nc43)CC2)c1 | -0.669%
Cn1cc(C2=C(c3c4n(c5ccccc35)CCC(CN)C4)C(=O)NC2=O)c2ccccc21 (stereo unspecified) | -0.862%
